The values that follow come from PubChem BioAssay AID932 (The Scripps Research Institute Molecular Screening Center, 2007).

The campaign covered roughly 200,000 compounds. About 5,100 (2.5%) were called active. Many of the other results were omitted from the sample, so actives are more common in it than they were. Values without a mark were called inactive.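 How the source made its calls: active means activation above the screen-wide mean activation plus 3 SD (cut at about 130% in these data); inactive means the rest.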 Where a SMILES comes first, the peptide text is derived from it. The star is where a group is joined. OPac = O=C(CO*)c1ccccc1; Bz = O=C(c1ccccc1)*

This test can be described thus: potentiators of IFN-gamma driven STAT1 reporter – cell-based, HTS, luciferase reporter, primary screen (AID 932).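 Further: raw ratio to IFN-gamma control signal so 100% means no change and 0% no light.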 The note with it: NIH 3T3 STAT1-luciferase reporter, luminescence, at 5.5 µM, active compounds read high, 100% = IFN-gamma alone, no compound. Background: In a reporter assay the amount or activity of a reporter protein is the signal.
Turning to `Cc1[nH]nc(SCC(=O)NCC(C)C)c1[N+](=O)[O-]`, the activation (% of control) is 102%.

For the compound `Cc1ccc(NC(=O)Nc2ccccc2)c(Br)c1`, the activation (% of control) is 164% (active).

`CC(C)(C)NS(=O)(=O)c1ccc(NC(=O)NC2CCCCC2)cc1`: the activation (% of control) is 103%.

For `CC(C)c1ccc(Nc2ncccc2C#N)cc1`, the activation (% of control) was 135% (active).

On to `Brc1ccc(-c2nnc(-c3ccccc3)o2)o1`, for which the activation (% of control) is 138% (active).

On to `CCC(NC(=O)c1ccccc1NC(=O)c1ccccc1)C(=O)NNC(=O)CSc1nc2ccccc2o1` (centres undefined), for which the activation (% of control) was 94%.

On to `C/C(=N\Nc1nc2ccccc2[nH]1)c1cccs1`, for which the activation (% of control) was 147% (active).

Turning to `O=C1CC(c2cccc(Cl)c2)CC(O)=C1C=Nc1ccccc1` (centres undefined), the activation (% of control) is 99.6%.

Consider `Cc1cc(C)cc(N(CC(=O)NCCSCc2ccco2)S(C)(=O)=O)c1`, for which the activation (% of control) was 102%.

Turning to `COc1ccccc1-c1cc(C(=O)N2CCCCC2)no1`, the activation (% of control) was 164% (active).

Take `COc1cc(NC(=O)c2cccs2)ccc1NC(=O)c1ccccc1Cl`: the activation (% of control) was 109%.

On to `O=c1c2ccccc2nc(N/N=C/c2ccccc2)n1O`, for which the activation (% of control) was 113%.

With `O=C(CNC(=O)COc1ccccc1)NCCc1ccccn1`, the activation (% of control) is 104%.

On to `O=C(Nc1ccc(NC(=O)c2cccs2)cn1)c1ccco1`, for which the activation (% of control) was 142% (active).

As for `O=C1CC(c2ccccc2)=NN1c1ccc([N+](=O)[O-])cc1`, the activation (% of control) was 104%.

With `Cc1ccc(C)c(NC(=O)CCC(=O)NNC(=O)c2cccs2)c1`, the activation (% of control) was 101%.

`CCN(CC)C(=O)CSc1nc2ccccc2o1`: the activation (% of control) was 110%.

`COc1ccc(C(=O)NC2CCN(C(=S)Nc3ccccc3)CC2)cc1`: the activation (% of control) is 88.7%.

Take `Cc1nn2cc(-c3ccc(Cl)cc3)cnc2c1Br`: the activation (% of control) is 140% (active).

Consider `CCn1c(/C=C/c2ccc([N+](=O)[O-])o2)nc2ccccc2c1=O`, for which the activation (% of control) is 182% (active).

Regarding `COC(=O)c1ccc(NC(=O)c2ccco2)cc1`, the activation (% of control) was 124%.

For the compound `COc1ccc(C2(CNC(=O)Cc3ccc(OC)c(OC)c3)CCCC2)cc1`, the activation (% of control) is 94.7%.

With `Cc1cc(NC(=O)CSc2nccn2-c2ccc([N+](=O)[O-])cc2)no1`, the activation (% of control) was 95.1%.

For `Cc1ccc(C(=O)COc2cccc(NC(=O)c3ccco3)c2)cc1`, the activation (% of control) is 93.6%.

In the case of `CN(C)c1ccc(/C=N/Nc2cc(N3CCOCC3)nc(N3CCOCC3)n2)cc1`, the activation (% of control) was 104%.

Take `Cc1nnc(NC(=O)/C=C/c2ccco2)s1`: the activation (% of control) is 105%.

In the case of `C/C(=N\Nc1ncc(Cl)cc1Cl)c1cccs1`, the activation (% of control) is 143% (active).

In the case of `CC(=O)c1ccc(NC(=O)c2ccc3c(Cl)c4c(nc3c2)CCCC4)cc1`, the activation (% of control) was 113%.

For the compound `CC(C)(C)OC(=O)N/N=C/c1ccc(C(=O)O)cc1`, the activation (% of control) is 104%.

With `CCOc1cccc(-n2nnnc2-c2ccc(OC)cc2)c1`, the activation (% of control) was 93.4%.

With `COc1cc(C(=O)N2C(=O)c3cccc(N)c3C2=O)cc(OC)c1OC`, the activation (% of control) was 104%.

As to `CC1CN(CCOc2ccccc2[N+](=O)[O-])CC(C)O1` (centres undefined), the activation (% of control) is 101%.

For `O=C1C(C=NCC2CCCO2)=C(O)c2ccccc21` (centres undefined), the activation (% of control) was 137% (active).

For the compound `Cn1c(=O)c2c(ncn2CC(=O)N/N=C/c2cn[nH]c2-c2ccc(F)cc2)n(C)c1=O`, the activation (% of control) was 109%.

Take `Cc1cc(Br)ccc1NC(=O)C1CCCO1` (centres undefined): the activation (% of control) is 107%.

On to `Cc1occc1C(=O)Nc1nnc(C2CCCCC2)s1`, for which the activation (% of control) is 107%.

With `O=C(Oc1cccc(N2C(=O)C3C4c5ccccc5C(c5ccccc54)C3C2=O)c1)c1ccco1` (centres undefined), the activation (% of control) was 102%.

In the case of `Cc1nc(-c2ccccc2)sc1C(=O)/C=C/c1ccccc1`, the activation (% of control) was 105%.

On to `CCOC(=O)c1c(C)n(C)c2ccc(OC)c(NS(=O)(=O)CC)c12`, for which the activation (% of control) was 111%.

For `Nc1ccc(C(=O)NCc2ccccc2)cc1`, the activation (% of control) is 100%.

As to `Cc1ccc(/C=C/C(=O)Nc2ccc([N+](=O)[O-])c(NC(=O)/C=C/c3ccc(C)o3)c2)o1`, the activation (% of control) was 101%.

For the compound `CCOc1ccc(NC(=O)NNC(=O)c2ccc(Cl)cc2Cl)cc1`, the activation (% of control) was 97.2%.

As to `O=C(CSCc1ccc(Cl)cc1)N1CCCCC1`, the activation (% of control) is 121%.

For `O=C(CNC(=O)c1ccccc1)NCC(=O)OCC(=O)c1ccccc1` (Bz-Gly-Gly-OPac), the activation (% of control) is 101%.

`Cc1nc2ccc(C(=O)O)cc2[nH]1`: the activation (% of control) was 96.9%.

Consider `CCN1CCC2(CC1)N=C(c1ccc(F)cc1)C(=S)N2C(=O)c1ccc(C)cc1`, for which the activation (% of control) was 111%.

Turning to `O=C(NCCC1=CCCCC1)c1ccc(Cl)c([N+](=O)[O-])c1`, the activation (% of control) was 110%.

Consider `Cc1cccc(-c2noc(-c3ccc(F)cc3)n2)c1`, for which the activation (% of control) was 152% (active).

On to `Nc1ccc(-c2sc(N)nc2-c2ccccc2)cc1`, for which the activation (% of control) is 94.5%.
